# p53ts 39C kill – qHTS Screen for Compounds that Selectively Target Cancer Cells with p53 Mutations: Cytotoxicity of p53ts Cells at the Nonpermissive Temperature; Potency, µM (top dose mostly 46.1 µM), for the others: at the highest dose activity change, negative = cell killing, actives largely listed as cytotoxic; hit rate 1.5% among 130,000; AID 902, 2007; H1299-p53A138V viability at 39C, ATP luminescence, 24 h; also: % is scaled to controls: 0 for no effect and ±100 for the full control effect; nearly all actives have a fitted effect of over 55% in size
# Peg3 imprint – qHTS Assay for Compounds that Induce Erasure of Genomic Imprints | mouse ES Peg3-LacZ reporter, beta-gal luminescence, 40 h | Potency, µM (highest dose often 60.7 µM), for inactives: top-dose activity change, positive = activation, most hits filed as activators | hit rate 0.02% among 110,000 | AID 1948, 2009
#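 Gelatin-coated wells received 300 freshly trypsinized female ES cells with a Peg3LacZ-Neo reporter on the maternal allele, then incubated 40 hours at 37C. BetaGlo was added for 5 minutes at room temperature before a single luminescence read.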
# p53ts 32C tox – qHTS Screen for Compounds that Selectively Target Cancer Cells with p53 Mutations: Cytotoxicity of p53ts Cells at the Permissive Temperature | H1299-p53A138V at 32C, ATP luminescence viability, 24 h | Potency, µM (highest dose often 46.1 µM), without a hit: at the top dose activity change, negative = cytotoxicity, hits mostly cytotoxic | hit rate 0.93% among 130,000 | AID 924, 2007;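 also: 0% = DMSO and -100% = full killing by reference compound; nearly all actives have a fitted effect of over 55% in size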
#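 H1299-p53 A138V cells (temperature-sensitive p53) exposed 24 h to up to 46 uM compound at 32C, where p53 is wild-type in conformation. Viability read as ATP luminescence and normalised to DMSO and 100 uM tamoxifen. AC50 fitted with the Hill equation.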
# Active calls of the source: *; ? = inconclusive; / = no result shown; [ ] = remark or other dose. An excerpt weighted towards active compounds, which were near 1.6% of everything screened. Calls follow the shape of the dose curve; as a rule, active = well fitted curve in the direction sought with a large enough effect; inconclusive = small, poorly fitted or top-dose-only effect, or another doubt; inactive = no such curve, though single readings can be large; an effect the other way counts as inactive or inconclusive. Potency is read from the fitted curve at half-maximal effect.
SMILES,p53ts 39C kill,Peg3 imprint,p53ts 32C tox
CNC(=O)c1ccc(NC(=O)c2nsc3ccccc23)cc1,7.94µM*,-69.7%[10.9 µM],7.94µM*
COc1ccc(C)cc1S(=O)(=O)N1CCN(c2cccc(Cl)c2)CC1,6.5%,-7.2%[10.9 µM],-1.0%
Oc1ccc2[nH]cnc2c1CN1CCCCC1,7.2%,2.9%,10.1%
C=CCNc1ncnc2c1cnn2-c1cccc(C)c1,?,-41.0%,?
CCOc1ccc(NC(=O)c2ccccc2O)cc1,7.94µM*,-67.0%,7.94µM*
Cc1ccc(CNC(=O)c2ccc(Cn3c(SCc4ccc(F)cc4)nc4cccnc43)cc2)o1,20µM*,-16.0%[10.9 µM],?
Cc1cc(N2CCN(C)CC2)nc2ccc(NC(=O)c3ccc(C(C)(C)C)cc3)cc12,20µM*,-19.3%[10.9 µM],15.8µM*
COc1ccccc1C(=O)Nc1ccc(C(=O)O)cc1,9.3%,-41.2%,0.8%
Cc1ccc(-n2ncc3c(N4CCCCC4)ncnc32)cc1,1.58µM*,-73.9%[10.9 µM],1.58µM*
Cc1cccc(NC(=O)c2sc(NC(=O)c3ccco3)c(C#N)c2C)c1C,-5.9%,/,-5.8%
COc1ccc(NC(=O)c2ccc3c(=O)n4nc(Nc5ccccc5C)sc4nc3c2)cc1,-21.7%,-8.7%[10.9 µM],-28.9%
COc1ccc(Cn2c(=O)c3ccccc3n3c(-c4cccc(OC)c4OC)nnc23)cc1,3.1%,-17.7%[10.9 µM],-5.7%
CC1CCN(c2ccc(-c3cccc(NS(=O)(=O)c4ccc(Cl)s4)c3)nn2)CC1,3.98µM*,-8.4%[10.9 µM],6.31µM*
O=C(Nc1cccnc1)c1ccc(NC(=O)c2ccco2)cc1,16.7%,-10.6%,5.3%
Cc1ccc(CN(Cc2cccn2-c2nnc(N3CCCC3=O)s2)C(=O)Nc2ccc(F)cc2)cc1,-15.2%,-12.1%[10.9 µM],-1.2%
Cc1ccc(-n2c(=O)c3ccc(C(=O)NCc4ccco4)cc3n(CC(=O)Nc3ccc(C)c(F)c3)c2=O)cc1,?,-7.7%[10.9 µM],-0.7%
COc1ccc(C2(CNC(=O)C(=O)Nc3ccccc3C)CCCC2)cc1OC,-21.4%,13.4%[10.9 µM],6.0%
Oc1c(CN2CCc3ccccc3C2)cc(Cl)c2cccnc12,3.98µM*,-31.0%,12.6µM*
COc1cccc(-n2cc(C(=O)OCc3ccc(F)c(F)c3)c3ccccc3c2=O)c1,?,-4.7%[10.9 µM],-4.0%
O=C(COc1ccc(Br)cc1Cl)Nc1ncn[nH]1,?,-19.1%[10.9 µM],2.51µM*
Cc1cc(C(=O)NC2=NCCS2)cs1,?,-59.7%,?
Cc1cc(Nc2cccc(C(F)(F)F)c2)ncn1,-9.8%,-2.2%[10.9 µM],-13.2%
O=C(Nc1cccc(-c2nc3ncccc3o2)c1)c1ccc(-c2cccc(Cl)c2Cl)o1,12.6µM*,-12.7%[10.9 µM],10µM*
COc1cc2nc(SCC(=O)Nc3ccccc3C)n3nc(CCn4c(C)nc5ccccc54)nc3c2cc1OC,8.3%,4.5%[10.9 µM],-1.5%
Cc1ccc(-c2cn3c(n2)sc2cc(C(=O)NCCC4=CCCCC4)ccc23)c(C)c1,-14.6%,-7.6%[10.9 µM],-7.2%
SMILES,p53ts 39C kill,Peg3 imprint,p53ts 32C tox
Cc1nc2nc(NC(=O)c3ccc(F)cc3)[nH]n2c(=O)c1Cc1ccccc1,25.3%,-3.6%[10.9 µM],-1.1%
O=C(CCS(=O)(=O)c1cc(Br)cc2c1N(C(=O)C1CC1)CC2)N1CCN(c2cccc(Cl)c2)CC1,11.7%,5.6%[10.9 µM],9.7%
CC1=C(C(=O)Nc2ccccc2C)C(c2ccccn2)n2nc(SCc3ccccc3F)nc2N1 (centres undefined),6.31µM*,1.7%[10.9 µM],-14.4%
COc1ccc(N2CCN(C(c3ccccc3F)c3sc4nc(-c5ccco5)nn4c3O)CC2)cc1 (centres undefined),7.3%,-8.2%[10.9 µM],-7.4%
O=c1c(-c2cc(F)cc(F)c2)nc2cnc(N3CCNCC3)nc2n1Cc1ccc(F)cc1,?,-47.4%,?
CC(C)CN(CC(C)C)c1nc(-c2ccc(Cl)cc2)nc2ccccc12,-7.2%,6.4%[10.9 µM],4.8%
O=CC(=O)c1ccccc1,14.6%,-12.6%,-8.2%[1.84 µM]
Cc1cc(C)c(S(=O)(=O)Nc2ccc(-c3ccc(N4CCC(C)CC4)nn3)cc2)cc1C,39.0%,-7.7%[10.9 µM],-15.3%
COc1cccc(Cn2c(=O)c(-c3cc(F)cc(F)c3)nc3cnc(N4CCNCC4)nc32)c1,15.8µM*,-40.8%,?
Cc1ccc(N(CC(C)C)S(=O)(=O)c2nnc(NC(=O)c3ccco3)s2)cc1,-19.1%,-3.5%[10.9 µM],4.5%
Cc1cccc(CNC(=O)c2ccc(Cn3c(=O)c4cccn4c4cccnc43)cc2)c1,-27.6%,8.0%[10.9 µM],-1.1%
COC(=O)c1ccccc1NC(=O)Nc1cccc(OCc2cc(=O)n3cccc(C)c3n2)c1,-25.5%,-18.5%[10.9 µM],2.8%
CCCC(=O)Nc1ccc(NC(=O)c2ccccc2OC)cn1,-7.6%,-13.9%,-9.7%
Cn1c(=O)[nH]c(=O)c2c1nc(N1CCOCC1)n2Cc1ccccc1,14.6%,-7.1%[10.9 µM],-1.3%
COc1ccc(NC(=O)c2ccc3c(=O)n4nc(Nc5ccccc5C)sc4nc3c2)cc1Cl,7.94µM*,25.0%[10.9 µM],10µM*
O=C(NCc1cccnc1)c1ccc(CN2CCc3ccccc3C2)cc1,10.6%,/,2.0%
CC(C)COc1ccc(C(=O)N(Cc2ccc(N(C)C)cc2)Cc2ccco2)cc1,11.1%,10.6%[10.9 µM],18.8%
COc1ccc(C2=C(Nc3ccc(C)cc3C)c3ccccc3C2=O)cc1,-17.2%,-5.3%[10.9 µM],17.4%
COc1ccc(/C=C/C(=O)Nc2ccc3nc(N4CCC(C)CC4)cc(C)c3c2)cc1OC,-10.6%,-35.1%[10.9 µM],-5.3%
O=C(NCc1ccco1)c1ccc(Cn2c(SCc3ccccc3F)nc3cccnc32)cc1,/,/,-25.7%
Cc1ccc(NC(=O)Cn2c(=O)n(-c3ccccc3)c(=O)c3ccc(C(=O)NCc4ccc5c(c4)OCO5)cc32)c(C)c1,7.94µM*,-8.7%[10.9 µM],?
Cc1cccc(-c2nc(Cn3c(SCc4cccc(C(F)(F)F)c4)nc4ccncc43)c(C)o2)c1,10µM*,6.2%[10.9 µM],-6.8%
CC1CCN(c2ccc(-c3cccc(NS(=O)(=O)c4cccs4)c3)nn2)CC1,3.16µM*,-13.8%[10.9 µM],10µM*
c1csc(CNc2nc(-c3ccoc3)nc3ccccc23)c1,0.7%,?,-1.6%
Cc1ccccc1CNC(=O)c1ccc(NC(=O)c2nsc3ccccc23)cc1,?,-5.1%[10.9 µM],?
SMILES,p53ts 39C kill,Peg3 imprint,p53ts 32C tox
O=C1COc2cc(S(=O)(=O)CCC(=O)N3CCN(c4cccc(Cl)c4)CC3)c(Cl)cc2N1,-9.5%,-20.0%[10.9 µM],-4.0%
O=C(NC1CC(=O)N(c2ccc(F)cc2)C1)c1ccc2c(c1)OCO2 (centres undefined),31.5%,6.2%[10.9 µM],-4.5%
COc1ccc(-n2ncc3c(NC4CCCC4)ncnc32)cc1,2µM*,-16.4%[10.9 µM],5.01µM*
CCN(CC)C(=O)c1sc2c(c1C)c(=O)n(CCc1ccccc1)c(=O)n2Cc1cc(C)ccc1C,9.5%,-11.4%[10.9 µM],3.5%
CCCCNc1ncnc2c1cnn2-c1ccccc1,?,-16.0%,?
COCCCNC(=O)CSc1nc(-c2ccc(OC)cc2)[nH]c1-c1ccc(OC)cc1,-20.4%,-12.0%[10.9 µM],3.3%
O=C(NCCc1cccs1)c1ccc(Cn2c(SCc3ccc(F)cc3)nc3cccnc32)cc1,15.8µM*,-12.6%[10.9 µM],12.6µM*
Nc1ncnc2c1nc(Br)n2[C@@H]1O[C@H]2COP(=O)(O)O[C@@H]2[C@H]1O,-3.3%,/,-8.4%
COc1cc(/C=C(\C#N)c2nc3ccc(C)cc3[nH]2)ccc1OCc1ccc(C)cc1,3.98µM*,-23.6%[10.9 µM],15.8µM*
CC(C)c1c(C(=O)Nc2ccccc2)c(-c2ccccc2)c(-c2ccc(F)cc2)n1CC[C@@H](O)C[C@@H](O)CC(=O)O,/,-9.2%,/
